A short description of assay [1]: NCATS anti-infectives library activity on HEK293 viability as a counter-qHTS vs the C. elegans viability qHTS (AID 1745854).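 Note: HEK293 cells exposed to compounds for 24 hr before the viability read; % is set by controls: 0 for no effect and ±100 for the full control effect.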 In outline:
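HEK293 cells (1,500/well) exposed 24 hr at 37C to 1:5 titrations, up to 41.7 uM final; counter-screen to a C. elegans viability qHTS. Viability by CellTiter-Glo luminescence after 10 min at room temperature; digitonin as control.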
(In general: qHTS replaces the single test concentration by a dilution series.)

Assay [2] deals with Lysosomal acid glucosylceramidase (Homo sapiens) (UniProt P04062). The experiment in a line: Glucocerebrosidase-p2 (AID 348; in the data active = potency below about 10 µM; note: potency is the fitted concentration of half-maximal effect). To be noted: purified GBA, blue fluorogenic substrate, 40 min. A digest of the protocol:
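Compounds titrated from 0.6 nM upwards against 0.2 nM enzyme in pH 5.9 citric acid/KH2PO4, taurocholate, tween-20; blue fluorogenic substrate 80 uM, 40 min room temperature, stopped and read Ex 365/Em 440 for AC50.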

The nature of assay [3]: AP1 Signaling Pathway (AID 357; active = well fitted curve in either direction with a large enough effect, not every such curve was filed as active;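 note: ME-180 reporter cells stimulated with EGF at its EC50 level; % is set by controls: 0 for no effect and ±100 for the full control effect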). The following applies: ME-180 AP-1-bla reporter, EGF-induced, beta-lactamase ratio, 5 h; at 7.69 µM (top of the series) unless noted. A digest of the protocol:
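Cells are seeded overnight, exposed to compound titrations and an EC50 level of EGF for 5 hours at 37 °C, then loaded with CCF4 dye for 2.5 hours. Beta-lactamase activity under the AP-1 element is read as a blue/green ratio.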

For assay [4], the target named is Cytochrome P450 1A2 (Homo sapiens) (UniProt P05177). Put plainly: p450-cyp1a2 (AID 410; calls by dose curve; note: potency is the fitted concentration of half-maximal effect). A digest of the protocol:
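20nM CYP1A2 with 100uM Luciferin-ME (at Km) in 100mM KPO4; compound preincubated 10 min, NADPH regeneration added, 60 min at room temperature. Luciferin quantified by luminescence after detection reagent; normalized to 57 uM furafylline.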

Assay [5] in a line: NFAT Signaling Pathway (AID 444; active = well fitted curve in either direction with a large enough effect, not every such curve was filed as active;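 note: carbachol stimulus at about its EC50 of 1 µM final; % is set by controls: 0 for no effect and ±100 for the full control effect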). The following applies: Jurkat NFAT-bla M1, carbachol, beta-lactamase ratio, 5 h; at 7.69 µM (top of the series) unless noted. A digest of the protocol: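 Jurkat cells with NFAT-driven β-lactamase reporter and co-expressed M1 receptor, stimulated with carbachol (final 1 uM, ~EC50), compound titration, 5 h at 37 °C. CCF4 loaded 1 h at RT; 460/530 nm ratio gave %activity and AC50.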

Assay [6] can be described thus: Stat Signaling Pathway (AID 446; active = well fitted curve in either direction with a large enough effect, not every such curve was filed as active;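 note: ME-180 cervical cancer cells given 40 pM IL-6 alongside compound; SIE-controlled beta-lactamase reporter measured as 460/530 nm FRET emission ratio; % is set by controls: 0 for no effect and ±100 for the full control effect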). A digest of the protocol: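 Screening format detects activators and inhibitors alike: ME-180 SIE-bla cells stimulated at 40 pM IL-6 for 5 hrs with compound, then dual-emission beta-lactamase read at 405 nm excitation.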
Assay [7] addresses Glucocorticoid receptor (Homo sapiens) (UniProt P04150). The experiment in a line: GR-GFP Redistribution (AID 450;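 active = compounds whose dose series gives a full or clear partial fitted curve of increased nuclear translocation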; note: potency is the fitted concentration of half-maximal effect). The following applies: U2OS GR-GFP nuclear translocation, laser cytometry, 2 h.
Assay [8] has the same target. Put plainly: GR-EFC Redistribution (AID 451; calls by dose curve; note: potency is the fitted concentration of half-maximal effect). To be noted: CHO-K1 GR-EFC translocation, beta-gal luminescence, 2 h. In outline: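 CHO-K1 cells expressing nuclear EA and GR-ED fragments of b-gal; compounds titrated up to 46 uM final, 2 h at 37 C. GR nuclear translocation read as complemented b-gal luminescence after 1 h RT detection.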
Assay [9] has as its target Mitogen-activated protein kinase 10 (Mus musculus) (UniProt Q61831). The experiment in a line: JNK3 AlphaScreen Assay (AID 530; active = well fitted curve in either direction with a large enough effect, not every such curve was filed as active). A digest of the protocol:
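Pre-activated (IL-1β/TNFα) JNK3 in HepG2 lysates phosphorylates biotin-GST-cJun(1-79), 10 uM ATP; anti-phospho-cJun(Ser73) AlphaScreen read at room temperature, pH 7.6 Tris buffer. Compounds pre-incubated 15 min as titrations.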
For orientation: Bead proximity is the source of the signal in Alpha formats.

Assay [10] has as its target 3',5'-cyclic-AMP phosphodiesterase 4B (Homo sapiens) (UniProt Q07343). The experiment in a line: qHTS Assay for Inhibitors of PDE-IV (AID 607; active = well fitted activation curve with a large enough effect in the main read-out, with a control signal flat, not every such curve was filed as active; note: % of control where 0% means no effect). A digest of the protocol: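 The readout is membrane depolarisation from a cAMP-sensing CNG channel, detected with a potential dye at ex 535/em 590. Cells were HEK293-derived (endogenous PDE-IV) at 1000 cells/well, titrated up to 22.9 uM final.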

For assay [11], the target named is Cytochrome P450 3A4 (Homo sapiens) (UniProt P08684). Put plainly: qHTS Assay for Activators of Cytochrome P450 3A4 (AID 885). Note: nearly all actives have a fitted effect of over 65% in size. In outline: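 Steps: enzyme/substrate mix dispensed; compound added, 10 min RT; NADPH regeneration solution added, 60 min RT; luciferin detection buffer stops reaction; 20 min later luminescence measured.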
The target of assay [12] is Dual specificity protein kinase CLK4 (Homo sapiens) (UniProt Q9HAZ1). The experiment in a line: qHTS Assay for Inhibitors of CDC-like Kinase 4 (Kinase-Glo Assay) (AID 1770). Note: nearly all actives have a fitted effect of over 65% in size. Note: potency is the fitted concentration of half-maximal effect. In outline: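 Recombinant human Clk4 (25 nM) phosphorylated RS repeat peptide (100 uM) with 1 uM ATP in Tris pH 7.5/MgCl2/EGTA/DTT/Triton buffer for 4.5 h at room temperature. Residual ATP was quantified by Kinase-Glo luciferase luminescence.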

Assay [13] has the same target. Put plainly: qHTS Assay for Inhibitors of CDC-like Kinase 4 (ADP-Glo Assay) (AID 1771). Note: nearly all actives have a fitted effect of over 70% in size. Note: potency is the fitted concentration of half-maximal effect. In outline:
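25 nM Clk4 with 100 uM RS repeat peptide and 1 uM ATP (final) in buffer with 2 mM MgCl2, 0.5 mM EGTA, 2.5 mM DTT, 0.01% Triton X-100; 1 h at room temperature; ADP-Glo luminescence for ADP formed.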

The target is the same in assay [14]. Put plainly: qHTS Assay for Inhibitors of CDC-like Kinase 4 (ADP-FP Assay) (AID 1795). Note: nearly all actives have a fitted effect of over 60% in size. Note: potency is the fitted concentration of half-maximal effect. In outline:
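Recombinant human Clk4 (6.25 nM) phosphorylated RS repeat peptide (100 uM) with 1 uM ATP in Tris pH 7.5/MgCl2/EGTA/DTT/Triton buffer for one hour. ADP was quantified by Transcreener competitive fluorescence polarization against an ADP calibration curve.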

For assay [15], the target named is Ubiquitin carboxyl-terminal hydrolase 1 (Homo sapiens) (UniProt O94782). Put plainly: Inhibitors of USP1/UAF1: Pilot qHTS (AID 504865).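 Note: rhodamine fluorescence freed from ubiquitin-rhodamine substrate followed over time; top concentration of the series differs between compounds; % is set by controls: 0 for no effect and ±100 for the full control effect; nearly all actives have a fitted effect of over 35% in size.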 In outline: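 USP1/UAF1 complex (1nM) preincubated with compound 15 min at room temperature, then Ub-Rho substrate (150nM final) added. Fluorescence read kinetically at 480/540 nm, 6 reads every 60 seconds. Buffer: 50mM HEPES pH 7.8, 0.5mM EDTA, 0.1 mg/ml BSA, 1mM TCEP, 0.01% Tween-20.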

Assay [16] concerns the target Glutathione peroxidase 1 (Homo sapiens) (UniProt P07203). Put plainly: Primary qHTS Assay for Inhibitors of Recombinant Selenoprotein Glutathione Peroxidase 1 (GPX1) (AID 1845191). Note: nearly all actives have a fitted effect of over 65% in size. In outline:
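GR-coupled assay: compounds preincubated 30 min at room temperature with GPX1, then reaction started with CHP; final 10 nM GPX1, 1 mM GSH, 0.5 mM CHP, 0.5 mM NADPH, 100 nM GR, 0.01% BSA, pH 7.5 Tris buffer. NADPH fluorescence (340/450 nm) read at 0 and 15 min.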

In assay [17] the target is Cytochrome P450 3A4 (Homo sapiens) (UniProt P08684). The experiment in a line: qHTS Assay for Inhibitors and Substrates of Cytochrome P450 3A4 (AID 884). Note: potency is the fitted concentration of half-maximal effect; nearly all actives have a fitted effect of over 50% in size. In outline: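 20 nM human CYP3A4 with 25 uM Luciferin-PPXE (at KM) in 200 mM KPO4, preincubated 10 min with compound; NADPH regeneration started a 60 min RT reaction. Luciferin detected by luminescence, normalized to 57 uM ketoconazole as full inhibition.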

Assay [18] has as its target Cytochrome P450 2C19 (Homo sapiens) (UniProt P33261). Put plainly: qHTS Assay for Inhibitors and Substrates of Cytochrome P450 2C19 (AID 899). Note: potency is the fitted concentration of half-maximal effect; nearly all actives have a fitted effect of over 60% in size. A digest of the protocol: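 5 nM human CYP2C19 with 10uM Luciferin-H EGE (at KM) in 50mM KPO4, compound preincubated 10 min at 37C, then NADPH regeneration for 60 min at 37C. Luciferin read by luminescence after detection reagent; normalized to 57uM ketoconazole as full inhibition.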

For assay [19], the target named is Cytochrome P450 2D6 (Homo sapiens) (UniProt P10635). Put plainly: qHTS Assay for Inhibitors and Substrates of Cytochrome P450 2D6 (AID 891). Note: potency is the fitted concentration of half-maximal effect; nearly all actives have a fitted effect of over 60% in size. A digest of the protocol: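 Human CYP2D6 (5 nM) with 30 uM Luciferin-ME EGE (at Km) in 100 mM KPO4, compound preincubated 10 min, then NADPH regeneration system for 60 min at room temperature. Luciferin read by luminescence; normalized to 1.43 uM quinidine.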

Unmarked numbers belong to inactive results. Records with an inconclusive call do not appear. Calls of active or inactive are those of the source. Unless noted, calls come from the whole dose curve; as a rule, active = well fitted curve in the direction sought with a large enough effect; inconclusive = small, poorly fitted or top-dose-only effect, or another doubt; inactive = no such curve, though single readings can be large; an effect the other way counts as inactive or inconclusive.

Chain of Cytochrome P450 1A2 (Homo sapiens) (P05177 whole entry, looked up): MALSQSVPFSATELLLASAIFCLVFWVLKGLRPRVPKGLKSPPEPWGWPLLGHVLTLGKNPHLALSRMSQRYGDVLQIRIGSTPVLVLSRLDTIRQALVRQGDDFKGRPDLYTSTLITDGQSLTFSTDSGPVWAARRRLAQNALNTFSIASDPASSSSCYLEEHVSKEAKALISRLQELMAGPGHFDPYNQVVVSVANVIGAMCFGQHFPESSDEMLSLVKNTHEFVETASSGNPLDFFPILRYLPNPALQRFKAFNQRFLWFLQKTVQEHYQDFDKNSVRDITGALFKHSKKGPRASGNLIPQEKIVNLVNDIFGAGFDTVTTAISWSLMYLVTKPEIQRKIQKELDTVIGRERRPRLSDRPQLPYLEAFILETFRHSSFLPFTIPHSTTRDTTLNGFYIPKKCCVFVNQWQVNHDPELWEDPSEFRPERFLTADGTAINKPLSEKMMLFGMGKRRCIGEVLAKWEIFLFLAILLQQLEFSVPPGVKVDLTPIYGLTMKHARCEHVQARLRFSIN
Chain of 3',5'-cyclic-AMP phosphodiesterase 4B (Homo sapiens) (Q07343 whole entry, looked up): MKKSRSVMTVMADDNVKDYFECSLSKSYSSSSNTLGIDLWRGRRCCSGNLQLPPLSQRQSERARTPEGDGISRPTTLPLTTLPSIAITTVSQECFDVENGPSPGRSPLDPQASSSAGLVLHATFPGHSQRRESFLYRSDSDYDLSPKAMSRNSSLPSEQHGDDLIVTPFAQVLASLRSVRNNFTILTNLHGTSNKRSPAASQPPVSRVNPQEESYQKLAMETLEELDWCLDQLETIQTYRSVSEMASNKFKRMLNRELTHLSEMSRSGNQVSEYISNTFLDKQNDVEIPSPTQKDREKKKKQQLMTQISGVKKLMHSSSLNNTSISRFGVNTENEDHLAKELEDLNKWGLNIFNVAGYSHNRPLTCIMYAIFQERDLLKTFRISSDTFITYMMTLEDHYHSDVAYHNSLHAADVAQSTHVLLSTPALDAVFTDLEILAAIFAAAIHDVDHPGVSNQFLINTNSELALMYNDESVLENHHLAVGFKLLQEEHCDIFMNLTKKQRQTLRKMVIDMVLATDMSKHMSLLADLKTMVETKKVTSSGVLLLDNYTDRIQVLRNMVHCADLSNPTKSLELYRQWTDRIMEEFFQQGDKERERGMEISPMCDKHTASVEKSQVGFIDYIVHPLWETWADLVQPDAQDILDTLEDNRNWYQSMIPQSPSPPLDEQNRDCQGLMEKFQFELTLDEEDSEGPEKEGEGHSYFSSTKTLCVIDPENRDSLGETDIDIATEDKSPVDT
Chain of Glucocorticoid receptor (Homo sapiens) (P04150 whole entry, looked up, the tested form may be a part): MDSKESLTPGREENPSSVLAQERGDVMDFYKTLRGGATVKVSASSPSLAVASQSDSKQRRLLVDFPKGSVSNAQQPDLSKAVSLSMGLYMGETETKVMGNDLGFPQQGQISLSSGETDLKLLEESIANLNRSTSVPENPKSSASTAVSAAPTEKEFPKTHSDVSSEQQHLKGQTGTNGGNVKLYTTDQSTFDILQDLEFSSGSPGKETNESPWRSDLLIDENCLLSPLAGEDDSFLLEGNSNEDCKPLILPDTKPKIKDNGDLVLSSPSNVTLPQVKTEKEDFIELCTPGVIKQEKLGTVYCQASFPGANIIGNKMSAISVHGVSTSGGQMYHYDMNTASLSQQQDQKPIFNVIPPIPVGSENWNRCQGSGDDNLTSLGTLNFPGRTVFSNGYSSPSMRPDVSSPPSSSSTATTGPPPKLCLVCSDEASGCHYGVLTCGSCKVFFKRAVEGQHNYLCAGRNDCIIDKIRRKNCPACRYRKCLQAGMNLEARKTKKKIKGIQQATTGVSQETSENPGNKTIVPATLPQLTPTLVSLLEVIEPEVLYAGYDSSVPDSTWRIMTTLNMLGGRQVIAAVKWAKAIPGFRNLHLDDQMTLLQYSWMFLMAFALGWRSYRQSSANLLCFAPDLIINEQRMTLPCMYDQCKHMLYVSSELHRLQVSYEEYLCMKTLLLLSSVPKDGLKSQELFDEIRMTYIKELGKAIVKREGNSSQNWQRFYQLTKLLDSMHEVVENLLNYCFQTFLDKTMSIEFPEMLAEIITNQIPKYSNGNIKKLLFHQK
Chain of Cytochrome P450 3A4 (Homo sapiens) (P08684 whole entry, looked up): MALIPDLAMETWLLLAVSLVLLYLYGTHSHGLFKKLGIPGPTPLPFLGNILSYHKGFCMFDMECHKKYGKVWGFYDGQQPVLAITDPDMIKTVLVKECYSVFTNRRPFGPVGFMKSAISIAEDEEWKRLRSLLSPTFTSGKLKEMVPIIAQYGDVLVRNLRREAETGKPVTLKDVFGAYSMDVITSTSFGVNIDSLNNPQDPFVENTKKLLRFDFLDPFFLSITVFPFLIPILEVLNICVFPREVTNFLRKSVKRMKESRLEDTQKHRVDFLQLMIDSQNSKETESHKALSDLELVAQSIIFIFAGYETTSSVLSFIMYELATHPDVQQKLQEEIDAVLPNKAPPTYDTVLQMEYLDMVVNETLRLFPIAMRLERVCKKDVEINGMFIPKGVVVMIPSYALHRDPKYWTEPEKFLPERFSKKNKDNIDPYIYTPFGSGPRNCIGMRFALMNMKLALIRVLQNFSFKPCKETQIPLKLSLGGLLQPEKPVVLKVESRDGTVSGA
Chain of Dual specificity protein kinase CLK4 (Homo sapiens) (Q9HAZ1 whole entry, looked up): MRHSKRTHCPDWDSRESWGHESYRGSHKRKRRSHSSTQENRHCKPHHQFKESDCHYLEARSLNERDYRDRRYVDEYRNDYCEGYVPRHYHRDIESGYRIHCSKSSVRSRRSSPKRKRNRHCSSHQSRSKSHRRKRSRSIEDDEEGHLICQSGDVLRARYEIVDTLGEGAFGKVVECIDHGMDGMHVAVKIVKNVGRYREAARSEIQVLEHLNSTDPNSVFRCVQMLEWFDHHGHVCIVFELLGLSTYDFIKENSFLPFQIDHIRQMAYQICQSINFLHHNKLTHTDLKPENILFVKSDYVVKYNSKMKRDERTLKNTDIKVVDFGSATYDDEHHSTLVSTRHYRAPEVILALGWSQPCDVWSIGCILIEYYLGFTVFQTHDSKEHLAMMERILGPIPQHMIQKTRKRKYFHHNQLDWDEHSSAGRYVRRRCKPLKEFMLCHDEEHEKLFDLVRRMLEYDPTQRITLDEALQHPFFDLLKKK
Chain of Ubiquitin carboxyl-terminal hydrolase 1 (Homo sapiens) (O94782 whole entry, looked up): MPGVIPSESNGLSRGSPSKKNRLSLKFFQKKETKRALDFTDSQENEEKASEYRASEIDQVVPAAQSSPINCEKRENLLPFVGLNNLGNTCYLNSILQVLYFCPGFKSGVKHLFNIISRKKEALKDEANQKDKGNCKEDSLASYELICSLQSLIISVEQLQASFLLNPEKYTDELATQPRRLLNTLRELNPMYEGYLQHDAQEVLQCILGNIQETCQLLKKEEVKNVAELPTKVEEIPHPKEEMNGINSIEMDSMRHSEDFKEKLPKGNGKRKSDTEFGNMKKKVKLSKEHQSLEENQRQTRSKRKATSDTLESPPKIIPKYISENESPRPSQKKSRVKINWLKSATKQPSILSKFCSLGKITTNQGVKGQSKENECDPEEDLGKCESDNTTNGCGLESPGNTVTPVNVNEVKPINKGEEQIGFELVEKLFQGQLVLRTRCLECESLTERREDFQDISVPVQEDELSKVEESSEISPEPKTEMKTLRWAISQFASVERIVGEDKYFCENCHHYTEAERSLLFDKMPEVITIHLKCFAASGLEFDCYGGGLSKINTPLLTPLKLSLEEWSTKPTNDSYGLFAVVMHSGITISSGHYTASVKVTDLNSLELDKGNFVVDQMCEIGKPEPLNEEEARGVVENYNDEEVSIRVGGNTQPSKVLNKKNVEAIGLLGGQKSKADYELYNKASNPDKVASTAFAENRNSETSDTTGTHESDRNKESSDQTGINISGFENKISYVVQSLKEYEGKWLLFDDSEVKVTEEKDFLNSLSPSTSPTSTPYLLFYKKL
Chain of Lysosomal acid glucosylceramidase (Homo sapiens) (P04062 whole entry, looked up): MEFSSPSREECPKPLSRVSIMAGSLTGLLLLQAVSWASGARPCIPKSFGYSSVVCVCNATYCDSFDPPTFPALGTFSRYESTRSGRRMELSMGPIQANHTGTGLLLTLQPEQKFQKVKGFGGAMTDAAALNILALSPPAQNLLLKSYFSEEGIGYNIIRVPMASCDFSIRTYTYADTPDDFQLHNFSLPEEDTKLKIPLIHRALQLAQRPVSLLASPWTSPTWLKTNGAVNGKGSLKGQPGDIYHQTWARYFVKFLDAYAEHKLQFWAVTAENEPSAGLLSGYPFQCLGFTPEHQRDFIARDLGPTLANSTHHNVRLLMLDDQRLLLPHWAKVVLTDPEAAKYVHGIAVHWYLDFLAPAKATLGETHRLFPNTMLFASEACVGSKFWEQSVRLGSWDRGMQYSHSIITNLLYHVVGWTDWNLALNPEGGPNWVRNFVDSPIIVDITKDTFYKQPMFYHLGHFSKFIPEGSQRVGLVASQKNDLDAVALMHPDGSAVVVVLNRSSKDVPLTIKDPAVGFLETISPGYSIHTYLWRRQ
Chain of Cytochrome P450 2C19 (Homo sapiens) (P33261 whole entry, looked up): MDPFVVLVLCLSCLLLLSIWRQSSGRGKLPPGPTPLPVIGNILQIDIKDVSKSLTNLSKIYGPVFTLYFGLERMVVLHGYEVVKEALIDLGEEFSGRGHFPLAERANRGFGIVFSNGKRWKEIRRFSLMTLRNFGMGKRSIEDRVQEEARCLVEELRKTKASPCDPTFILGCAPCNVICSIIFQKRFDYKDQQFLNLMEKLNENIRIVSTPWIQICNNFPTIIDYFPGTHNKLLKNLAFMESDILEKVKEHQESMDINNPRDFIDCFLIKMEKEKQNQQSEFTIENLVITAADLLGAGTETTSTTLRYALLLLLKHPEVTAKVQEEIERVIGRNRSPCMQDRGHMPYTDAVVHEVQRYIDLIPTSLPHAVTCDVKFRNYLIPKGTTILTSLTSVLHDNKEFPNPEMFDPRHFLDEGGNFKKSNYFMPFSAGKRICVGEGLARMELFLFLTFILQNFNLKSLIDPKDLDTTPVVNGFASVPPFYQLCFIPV

Consider `O=C(Nc1ccccc1)c1ccccc1O`, for which the Potency result in [1] is “inactive”.

Turning to `COc1cccc(Nc2ncc3ncc(=O)n(CCC#N)c3n2)c1`, the Potency in assay [2] was > 11.4 µM; in [4], 1 µM (active); in assay [7], > 9.22 µM; in assay [8] it was > 46 µM; in assay [12] it was 6.31 µM (active); in assay [13], 3.55 µM (active). The Potency in assay [14] was 2.51 µM (active). Also, the activity change, negative = inhibition in [3] is -26.1%; in [5], -0.673%. Also, the result in assay [6] and in [11] was inactive. Moreover, the Potency entry in assay [9], in [10] and in assay [15] was “inactive” throughout.

Turning to `O=C1CCC[C@@H]2[C@@H]3CCC[N@+]4([O-])CCC[C@H](CN12)[C@H]34`, the Potency result in [1] and in assay [16] was “inactive” each time.

For the molecule `CS(=O)(=O)Nc1cccc(-c2nc(Nc3ccncc3)c3ccccc3n2)c1`, the Potency in assay [2] is 7.2 µM (active); in assay [4], 0.631 µM (active); in [7] it was > 46 µM; in assay [8], > 46 µM; in assay [17] it was 3.98 µM (active); in [18], 5.01 µM (active). Further, the Potency in assay [12] is 12.6 µM (active); in assay [13], 10 µM (active). For the same molecule, in [3], the activity change, negative = inhibition is -17.9%. In addition, the result in assay [6] and in [11] was inactive. The Potency entry in [9] and in assay [15] was “inactive” each time.

Consider `COc1ccccc1-c1nc(Nc2ccncc2)c2ccccc2n1`, for which the activity change, negative = inhibition in [3] was -6.27%. For the same molecule, the Potency in assay [4] is 0.316 µM (active); in assay [7], > 46 µM; in assay [8], > 46 µM; in assay [12], 14.1 µM (active); in assay [13], 12.6 µM (active); in assay [14], 14.1 µM (active). The molecule was called inactive in assay [6] and in assay [11]. In addition, the Potency result in assay [9] and in assay [15] was “inactive” throughout.

With `O=c1c(CCc2ccccc2)nc2cnc(N3CCNCC3)nc2n1-c1ccccc1`, the activity change, negative = inhibition in assay [3] is -11.6%; in [5], 6.64%. The Potency was 15.8 µM (active) in assay [4], > 9.22 µM in [7] and > 46 µM in assay [8]. For the same molecule, the result in assay [6] was inactive. The Potency result in [9], in [10], in [12], in [13], in assay [14] and in assay [15] was “inactive” throughout.

In the case of `COc1ccc2[nH]cc(CCNc3ncncc3-c3ccccc3OC)c2c1`, the Potency in [2] is > 11.4 µM; in assay [4], 2.51 µM (active); in [7], > 46 µM; in assay [8] it was > 46 µM; in assay [17] it was 0.126 µM (active); in assay [19] it was 1.26 µM (active). The results for the Potency in [18], in [12] and in assay [13] were 0.0794 µM (active), 8.91 µM (active) and 25.1 µM (active), respectively. The activity change, negative = inhibition is -16.8% in assay [3] and -9.5% in assay [5]. In addition, the result in [6] and in assay [11] was inactive. The Potency result in assay [9], in assay [10] and in assay [15] was “inactive” in each case.

(Values after PubChem BioAssay (NCATS).)
